From PubChem
Pol kappa inh-1: qHTS for Inhibitors of Polymerase Kappa; 400,000 compounds, 0.53% hits; DNA polymerase kappa (Homo sapiens), Q9UBT6; AID 588579, 2011; Potency, µM (doses to about 107 µM), most hits filed as inhibitors; purified Pol kappa, fluorescent DNA synthesis assay, 10 min
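Activity was followed as the change in fluorescence between reads at 0 and 10 min after starting the reaction with 50 nM substrate. Beforehand, 10 nM polymerase had been preincubated with compound for 15 min at room temperature.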
PI5P4Ka inh: qHTS for Inhibitors of phosphatidylinositol 5-phosphate 4-kinase (PI5P4K); AID 652105, 2013; Phosphatidylinositol 5-phosphate 4-kinase type-2 alpha (Homo sapiens), P48426; 330,000 compounds, 1.2% hits; max response, %; PI5P4Kalpha enzyme, ADP-Glo luminescence, 60 min; hits give low values; active = max response of -50% or lower; inconclusive = between -30% and -50%; inactive = -30% or higher; also: value at the top dose of about 77 µM
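ADP-Glo luminescence end-point read after a 60 min room-temperature kinase reaction of PI5P4Kalpha plus substrate, initiated with ATP at 5 microM final. Buffer: 0.038 M HEPES pH 7.4, EGTA, 0.1% CHAPS, 5% DMSO.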
WRN helicase inh: qHTS for Inhibitors of WRN Helicase. Bifunctional 3'-5' exonuclease/ATP-dependent helicase WRN (Homo sapiens), Q14191. WRN helicase unwinding, fluorescent forked duplex, kinetic. Potency, µM (highest dose often 114 µM), actives largely listed as inhibitors. 360,000 compounds, 0.46% hits; also: nearly all actives have a fitted effect of over 55% in size
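Kinetic fluorescence helicase assay: unwinding of a quenched forked DNA duplex (100 nM final) with 2 mM ATP final raises red fluorescence (525/598 nm). Compounds sat 15 min at room temperature with 20 nM WRN beforehand.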
Pol eta inh-1: qHTS for Inhibitors of Polymerase Eta. Potency, µM (series often up to 114 µM), most hits filed as inhibitors. 390,000 compounds, 1.2% hits. AID 588591, 2011. recombinant Pol eta, fluorescent DNA replication assay. DNA polymerase eta (Homo sapiens), Q9Y253
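Pol eta (10 nM) was preincubated with compounds for 15 min at room temperature, after which fluorescent replication substrate (50 nM final) was added to start the reaction. Fluorescence was read kinetically at 0 and 10 min.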
POLI inh: qHTS for Inhibitors of Polymerase Iota | DNA polymerase iota (Homo sapiens), Q9UNA4 | Pol iota fluorescent replication assay, 10 min | Potency, µM (series often up to 115 µM), most hits filed as inhibitors | 390,000 compounds, 1% hits | AID 588590, 2011
Target sequence (Q9UNA4 whole entry, looked up): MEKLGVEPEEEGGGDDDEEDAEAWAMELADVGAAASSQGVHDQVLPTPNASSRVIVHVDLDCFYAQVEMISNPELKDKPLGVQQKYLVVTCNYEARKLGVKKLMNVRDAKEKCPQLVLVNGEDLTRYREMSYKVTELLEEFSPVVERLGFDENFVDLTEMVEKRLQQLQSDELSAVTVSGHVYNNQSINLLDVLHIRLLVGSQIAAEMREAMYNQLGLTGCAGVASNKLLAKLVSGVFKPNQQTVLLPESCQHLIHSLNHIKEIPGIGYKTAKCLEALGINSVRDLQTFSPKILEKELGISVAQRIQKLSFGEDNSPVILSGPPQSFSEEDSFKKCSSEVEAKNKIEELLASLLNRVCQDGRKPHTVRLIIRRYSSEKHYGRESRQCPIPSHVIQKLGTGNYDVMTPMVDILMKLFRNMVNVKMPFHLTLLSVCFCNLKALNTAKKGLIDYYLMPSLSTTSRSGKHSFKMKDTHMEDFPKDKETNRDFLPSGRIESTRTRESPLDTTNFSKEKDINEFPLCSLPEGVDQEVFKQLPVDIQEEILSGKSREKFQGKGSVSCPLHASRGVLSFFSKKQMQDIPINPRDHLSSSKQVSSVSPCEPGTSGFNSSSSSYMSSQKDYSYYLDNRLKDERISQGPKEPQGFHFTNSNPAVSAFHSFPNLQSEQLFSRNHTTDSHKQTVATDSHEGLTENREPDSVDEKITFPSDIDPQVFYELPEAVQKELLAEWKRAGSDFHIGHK
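Fluorescent replication assay read twice, at 0 min and 10 min after adding 50 nM (final) substrate. Enzyme (10 nM) and compounds were first incubated 15 min at room temperature; enzyme-free buffer wells were negative controls.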
POLB inh: qHTS Assay for Inhibitors of DNA Polymerase Beta | P06746 | Pol beta primer extension/strand displacement, fluorescence kinetic | Potency, µM (titrated, usually from 114 µM), actives largely listed as inhibitors | 340,000 compounds, 1.3% hits | AID 485314, 2010
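Curves were derived by four-parameter Hill fits of normalized qHTS data. The kinetic fluorescent primer-extension read was taken at 0 and 10 min after 50 nM substrate, following a 15 min room-temperature preincubation of 10 nM enzyme with compounds.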
GALK confirm: Confirmation Assay for Inhibitors of Human Galactokinase (GALK). shares compounds with Pol eta inh-1. AID 2015, 2009. 150 compounds, 70% hits. purified GALK, Kinase-Glo ATP depletion luminescence. Potency, µM (series often up to 115 µM), usual class: inhibitors
Redox cycling: Confirmatory Assay for Inhibitors of Human Galactokinase (GALK): Phenol-HRP redox assay counterscreen. shares compounds with Pol eta inh-1. Potency, µM (series often up to 115 µM), usual class: inhibitors. Phenol red-HRP H2O2 redox cycling, absorbance 600 nm. 150 compounds, 40% hits
HEK293 viability: Secondary Assay for Inhibitors of Human Galactokinase (GALK): HEK-293 Cell Viability Assay. shares compounds with Pol eta inh-1. HEK-293 viability, ATP luminescence (CellTiter-Glo), 24/48 h. Potency, µM (highest dose often 46.1 µM), actives largely listed as inhibitors. 170 compounds, 10% hits. AID 2547, 2010
Pol kappa inh-2: qHTS for Inhibitors of Polymerase Kappa: Confirmatory Assay for Cherry-picked Compounds; shares compounds with Pol eta inh-1; AID 720501, 2013; purified Pol-kappa, fluorescent strand-displacement substrate; 920 compounds, 76% hits; Potency, µM, most hits filed as inhibitors
Pol eta inh-2: qHTS for Inhibitors of Polymerase Eta: Confirmatory Assay for Cherry-picked Compounds; shares compounds with Pol eta inh-1; Pol eta primer extension, TAMRA/BHQ fluorescence, 10 min; Potency, µM, usual class: inhibitors; 2,600 compounds, 64% hits
A number is an active result; i = inactive; ? = inconclusive; nt = no result given; ! = not confirmed by another sample; [ ] = another dose, or the depositor's remark. Most compounds without a hit are left out; they make up all but 2.8% or so of the library. Unless noted, calls follow the shape of the dose curve; as a rule, active = well fitted curve in the direction sought with a large enough effect; inconclusive = small, poorly fitted or top-dose-only effect, or another doubt; inactive = no such curve, though single readings can be large; an effect the other way counts as inactive or inconclusive.

SMILES	Pol kappa inh-1	PI5P4Ka inh	WRN helicase inh	Pol eta inh-1	POLI inh	POLB inh	Pol eta inh-2	others
Oc1ccc(/C=N/NC(=S)Nc2cccnc2)cc1	i	i	i	i	i	i	nt
COc1ccc(OC)c(/C=N/Nc2nncn2/N=C/c2cc(OC)ccc2OC)c1	i	i	i	?	?	?	30.1
O=C(O)C1(C(=O)O)CCCC1	i	i	i	i	i	nt	nt
Cc1oc2c(cc(NS(=O)(=O)c3ccc(C(C)C)cc3)c3ccccc32)c1C(=O)O	?	i	i[11.6 µM]	44.7µM	?	50.1µM!	?	Pol kappa inh-2=?
Cc1ccc(OCC(=O)Nc2nnc(S(=O)(=O)N3CCC(C)CC3)s2)cc1	?	?	i	?	?	?	85
CCCOc1ccc(C2C(C(=O)c3ccc(C)o3)=C(O)C(=O)N2Cc2ccco2)cc1OCC (stereo unspecified)	i	i	i	i	i	i	nt
Cc1ccc(S(C)(=O)=N/C=C2\C(=O)c3sccc3N(C)S2(=O)=O)cc1 (stereo unspecified)	i	i	i	i	i	?	nt
O=C(O)CNC(=O)CC1S/C(=N/N=C2/NC(=O)CS2)NC1=O (stereo unspecified)	i	?	i	44.7µM	?	i	nt	Pol kappa inh-2=?
CCOc1ccc(OCCN2C(=O)c3ccccc3C2=O)cc1	i	i	i	i	?	i	nt
CC(NC(=O)C1CCCN1S(=O)(=O)c1ccccc1)c1ccccc1 (stereo unspecified)	i	i	i	i	i	i	nt
CC1=NN(c2nc(-c3ccccc3)cs2)C(=O)C1	i	i	?	50µM	?	i	?
O=C(NCc1ccco1)c1ccc2nc([C@@H]3O[C@H](CO)[C@H](O)[C@H](O)[C@H]3O)[nH]c2c1	nt	i	i	nt	nt	nt	nt
COc1cc(C(=O)NCC(=O)N2CCN(S(=O)(=O)c3cc(C)ccc3C)CC2)cc(OC)c1OC	i	i	i	i	i	i	nt
COc1ccc(/C=C/C(=O)O)cc1S(=O)(=O)NC1CCS(=O)(=O)C1 (stereo unspecified)	i	i	i[11.6 µM]	28.2µM	?	?	?	Pol kappa inh-2=67
O=C(O)c1cc(-c2ccco2)nc2cc3ccccc3cc12	79µM	?	?	20µM	?	11µM	76
CSc1ccccc1NC(=O)CSc1nnc(Cc2ccccc2)o1	i	i	i	i	i	i	nt
Cc1cccc(Oc2ccc3c(c2)Oc2ccccc2NC3=O)c1	?	nt	nt	50µM	71µM	13µM	?
CCOc1ccc(-c2ccc(/C=C3/C(=N)N4C(C)=CSC4=NC3=O)o2)c([N+](=O)[O-])c1	?	-59.3	?	14.1µM	39.8µM	35.5µM	?
